High-throughput results deposited in PubChem BioAssay by National Center for Advancing Translational Sciences (NCATS).
A selection: hits, their analogues and other compounds. The true share with any hit is near 19%.
Gal4-VP16 FLuc – VP16 counterscreen qHTS for inhibitors of ROR gamma transcriptional activity | 3.5% of 310,000 active | Drosophila S2 Gal4-VP16 UAS-luciferase, luminescence, 20 h | Potency, µM (series often up to 53.6 µM), most hits filed as inhibitors;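 also: Gal4-VP16 expression switched on by copper sulfate through the metallothionein promoter; nearly all actives have a fitted effect of over 50% in size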
TDP1 cell noCPT – qHTS for Inhibitors of human tyrosyl-DNA phosphodiesterase 1 (TDP1): qHTS in cells in absence of CPT | 15% of 420,000 active | DT40 Tdp1-/- hTDP1 cells, no CPT, ATP luminescence, 48 h | Potency, µM (highest dose often 46.2 µM), hits mostly inhibitors | AID 686978, 2013; also: nearly all actives have a fitted effect of over 55% in size
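Cells were dispensed at 400 per well, compounds added by pin tool, plates incubated ≥48 hr at 37 °C, then CellTiter-Glo added for 30 min at room temperature before luminescence reading. Line: DT40 Tdp1-/- complemented with hTDP1; camptothecin omitted.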
TDP1 cell CPT – qHTS for Inhibitors of human tyrosyl-DNA phosphodiesterase 1 (TDP1): qHTS in cells in presence of CPT; Potency, µM (top dose mostly 46.2 µM), most hits filed as inhibitors; chicken DT40 Tdp1-/-;hTDP1 cells + 20 nM CPT, ATP luminescence, 48 h; 12% of 420,000 active; also: nearly all actives have a fitted effect of over 55% in size
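Cell growth measured by CellTiter-Glo luminescence after a minimum 48 h, 37 C compound exposure with 20 nM CPT in Tdp1-knockout DT40 cells stably expressing hTDP1, seeded 400/well; qHTS titration format.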
RORgamma inh – qHTS for inhibitors of ROR gamma transcriptional activity; Nuclear receptor ROR-gamma (Mus musculus), P51450; Drosophila S2 Gal4-RORgamma UAS-luciferase reporter, 20 h; Potency, µM (titrated, usually from 53.6 µM), most hits filed as inhibitors; 5.4% of 310,000 active; also: nearly all actives have a fitted effect of over 60% in size
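Luciferase reporter read in Schneider cells carrying Gal4-RORγ (mouse) and UAS-Photinus luciferase; cells given compound 1 h before 700 uM copper sulfate induction, then incubated 20 h at ambient temperature.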
TDP1 inh – qHTS Assay for Inhibitors of Tyrosyl-DNA Phosphodiesterase (TDP1); Tyrosyl-DNA phosphodiesterase 1 (Homo sapiens), Q9NUW8; recombinant TDP1, AlphaScreen DNA substrate cleavage; Potency, µM (doses to about 130 µM), actives largely listed as inhibitors; 0.28% of 350,000 active; AID 485290, 2010; also: nearly all actives have a fitted effect of over 40% in size
Target sequence (Q9NUW8 whole entry, looked up): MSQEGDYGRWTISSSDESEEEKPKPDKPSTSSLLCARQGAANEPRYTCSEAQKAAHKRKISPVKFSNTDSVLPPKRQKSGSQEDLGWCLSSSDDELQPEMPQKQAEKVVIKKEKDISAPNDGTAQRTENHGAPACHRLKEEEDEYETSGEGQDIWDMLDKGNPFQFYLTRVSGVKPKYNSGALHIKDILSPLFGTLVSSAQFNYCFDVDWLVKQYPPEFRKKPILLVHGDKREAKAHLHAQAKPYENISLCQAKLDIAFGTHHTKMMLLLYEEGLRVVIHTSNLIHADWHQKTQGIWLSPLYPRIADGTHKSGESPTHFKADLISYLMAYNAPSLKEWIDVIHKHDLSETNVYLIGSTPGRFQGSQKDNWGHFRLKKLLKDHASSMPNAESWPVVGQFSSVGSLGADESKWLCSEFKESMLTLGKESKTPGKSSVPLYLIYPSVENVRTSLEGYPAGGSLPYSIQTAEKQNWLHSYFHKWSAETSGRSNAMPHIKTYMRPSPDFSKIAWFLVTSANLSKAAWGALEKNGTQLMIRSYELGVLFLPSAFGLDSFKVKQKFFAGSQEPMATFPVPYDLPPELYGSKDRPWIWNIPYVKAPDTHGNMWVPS
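Recombinant E. coli-expressed Tdp1 (1 nM) preincubated with compound 15 min at RT, then 5'-biotin/3'-phosphotyrosine-FITC DNA substrate (15 nM) added for 5 min. AlphaScreen beads (10 ug/ml) added, 10 min RT; tyrosine-FITC cleavage read as signal loss.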
Of the large screens only hits and unclear results are named; the others gave an inactive call. Calls follow the shape of the dose curve; as a rule, active = well fitted curve in the direction sought with a large enough effect; inconclusive = small, poorly fitted or top-dose-only effect, or another doubt; inactive = no such curve, though single readings can be large; an effect the other way counts as inactive or inconclusive.

O=C(Nc1ccccc1C(F)(F)F)c1noc2c1CCCC2	TDP1 cell noCPT inconclusive, TDP1 cell CPT inconclusive (no result: Gal4-VP16 FLuc, RORgamma inh)
CCOC(=O)c1oc2cc(OCC(N)=O)ccc2c(=O)c1-c1ccc(OC)c(OC)c1	RORgamma inh inconclusive
Cc1ccc(NC(=O)c2cc3c([nH]c2=O)CC(C)(C)CC3=O)c(C)c1	none (no result: Gal4-VP16 FLuc, RORgamma inh)
CC(=O)c1c(C)[nH]c(C(=O)Nc2ccc(C)c(C)c2)c1C	none
Cc1ccc(Cc2nc3ccccc3n2C(CCc2ccccc2)c2nc3ccccc3[nH]2)cc1 (configuration not stated)	TDP1 cell noCPT 18µM, TDP1 cell CPT inconclusive (no result: Gal4-VP16 FLuc, RORgamma inh, TDP1 inh)
C=CCNC(=S)NNC(=O)c1ccc(OCC)cc1	TDP1 cell noCPT 21µM, TDP1 cell CPT inconclusive
COc1ccc(B(O)O)c(CN2CCN(C(=O)OC(C)(C)C)CC2)c1	none (no result: Gal4-VP16 FLuc, RORgamma inh, TDP1 inh)
O=C(COC(=O)c1ccccc1O)NCCC1=CCCCC1	TDP1 cell noCPT 18µM
Cc1cccc(NC(=O)c2ccc(N3C(=O)C4C5C=CC(C6CC56)C4C3=O)cc2)c1 (configuration not stated)	Gal4-VP16 FLuc inconclusive, TDP1 cell noCPT inconclusive, TDP1 cell CPT inconclusive, RORgamma inh inconclusive
Cc1ncc2c(c1CNC(=O)c1cncs1)CCN(C(=O)c1ccc(-c3ccccc3)cc1)C2	none (no result: Gal4-VP16 FLuc, RORgamma inh, TDP1 inh)
COc1ccc(C(=O)/C=C2/c3ccccc3CC(C)(C)N2C)cc1	TDP1 cell noCPT 5.17µM, TDP1 cell CPT 5.17µM
Cc1ccc(NC2=C(NCCO)C(=O)c3ccccc3C2=O)cc1	TDP1 cell noCPT inconclusive, TDP1 cell CPT 13µM
CCc1ccc(NC(=S)N2CCN(c3cccc(OC)c3)CC2)cc1	Gal4-VP16 FLuc inconclusive, RORgamma inh 13µM
COc1ccc(Oc2cn[nH]c2-c2ccc(OCC(=O)NN)cc2O)cc1	TDP1 cell CPT inconclusive (no result: TDP1 inh)
Cc1onc(-c2c(F)cccc2Cl)c1C(=O)Nc1sc2c(c1C(N)=O)CCC2	TDP1 cell noCPT 11µM, TDP1 cell CPT 11µM
CCN(CC)S(=O)(=O)c1cccc(NC(=S)NC(=O)/C=C/c2ccc(S(=O)(=O)N3CCOCC3)cc2)c1	TDP1 cell noCPT inconclusive, RORgamma inh inconclusive
CCCOc1ccccc1C(=O)N1CCC(c2nc3ccccc3s2)CC1	TDP1 cell noCPT 10.3µM, TDP1 cell CPT 23.1µM (no result: Gal4-VP16 FLuc, RORgamma inh)
CCCCCn1c(N2CCN(c3cccc(Cl)c3)CC2)nc2c1c(=O)[nH]c(=O)n2C	TDP1 cell noCPT 23.1µM, TDP1 cell CPT 20.6µM, RORgamma inh inconclusive
CNc1ncnc2c1ncn2[C@H]1CN(Cc2ccccc2)C[C@@H](CO)O1	TDP1 cell CPT inconclusive (no result: Gal4-VP16 FLuc, RORgamma inh, TDP1 inh)
Cc1cccc(N2CCN(C(=O)CCCSc3nc4ccccc4[nH]3)CC2)c1C	Gal4-VP16 FLuc 22.4µM, TDP1 cell noCPT inconclusive, TDP1 cell CPT 16.4µM, RORgamma inh inconclusive
CC(=O)Nc1cc(-c2nn3c(C)nnc3s2)ccc1C	RORgamma inh inconclusive
COC(=O)c1ccccc1NC(=O)c1ccc2nccnc2c1	TDP1 cell noCPT inconclusive, TDP1 cell CPT inconclusive
COc1cc(C(=O)NC(C)c2cccc3ccccc23)cc(OC)c1OC (configuration not stated)	TDP1 cell noCPT 21µM, TDP1 cell CPT inconclusive
CCOc1ccccc1CNC(=O)CCc1c(C)nn(-c2ccc(N3CCOCC3)nn2)c1C	TDP1 cell noCPT inconclusive, TDP1 cell CPT inconclusive (no result: Gal4-VP16 FLuc, RORgamma inh)
O=C(Nc1ccc(S(=O)(=O)NCc2cccnc2)cc1)c1ccccc1Cl	Gal4-VP16 FLuc inconclusive, TDP1 cell noCPT 10µM, TDP1 cell CPT 13µM, RORgamma inh inconclusive
COc1ccc(C(C(=O)NC2CCCCC2)N(C(=O)c2ccco2)c2ccccc2OC)cc1 (configuration not stated)	TDP1 cell noCPT 16.4µM, TDP1 cell CPT inconclusive
COC(=O)c1ccccc1OCCOCCOc1cccc2cccnc12	Gal4-VP16 FLuc inconclusive, TDP1 cell noCPT inconclusive, TDP1 cell CPT inconclusive, RORgamma inh inconclusive
Cc1ccc2nc(NC(=O)CSc3nncc(=O)n3N)sc2c1	TDP1 cell noCPT 16.4µM, TDP1 cell CPT inconclusive
Fc1ccccc1CSc1nc2ncccc2[nH]1	none
NC(N)=NC(N)=Nc1cccc2ccccc12	TDP1 cell noCPT inconclusive, TDP1 cell CPT inconclusive (no result: TDP1 inh)
COC(=O)c1ccc(OCC(O)CN2C(=O)c3ccccc3C2=O)cc1 (configuration not stated)	none (no result: TDP1 inh)
CC(=O)c1c(C)[nH]c(C(=O)Nc2cccnc2)c1C	none
CCc1ccc(NC(=O)C2CCCN2S(=O)(=O)c2ccc3c(c2)CCCC(=O)N3)cc1 (configuration not stated)	TDP1 cell noCPT 18.4µM, TDP1 cell CPT 16.4µM (no result: Gal4-VP16 FLuc, RORgamma inh)
Cc1ccc(S(=O)(=O)N(C)c2ccc(OCC(=O)OCc3nnc(-c4ccccc4)o3)cc2)cc1	none (no result: Gal4-VP16 FLuc, RORgamma inh, TDP1 inh)
CC(C)NC(=O)COc1ccccc1C#N	none
COc1cccc(NC(=O)C2CCCN(S(=O)(=O)c3c(C)nn(C)c3C)C2)c1 (configuration not stated)	TDP1 cell noCPT 14.6µM, TDP1 cell CPT inconclusive (no result: Gal4-VP16 FLuc, RORgamma inh)
O=C(Nc1cccc(-c2nc3cccnc3s2)c1)c1ccco1	TDP1 cell noCPT inconclusive
CCCCN(C)CCNC(=O)c1cc2c(=O)n(C)c3ccccc3c2n1C	TDP1 cell noCPT 23.1µM, TDP1 cell CPT inconclusive (no result: Gal4-VP16 FLuc, RORgamma inh)
CCN(CC)c1ccc(NC(=O)c2ccccc2F)cc1S(=O)(=O)Nc1ccccc1OC	TDP1 cell noCPT inconclusive, TDP1 cell CPT inconclusive
O=C1NC(=Nc2cccnc2)S/C1=C/c1ccc(F)cc1	TDP1 cell noCPT 3.3µM, TDP1 cell CPT 2.9µM
Cc1cccc(N2CCN(C(=O)c3cnn(-c4ccccc4Cl)c3C3CCN(C(=O)OC(C)(C)C)CC3)CC2C)c1 (configuration not stated)	TDP1 cell noCPT 13µM, TDP1 cell CPT inconclusive (no result: Gal4-VP16 FLuc, RORgamma inh)
CC(NC(=O)c1cc2c(=O)n(C)c3ccccc3c2n1C)c1ccc2c(c1)OCCO2 (configuration not stated)	TDP1 cell noCPT 13µM, TDP1 cell CPT 29.1µM (no result: Gal4-VP16 FLuc, RORgamma inh, TDP1 inh)
CCOC(=O)c1cccc(NC(=O)c2ccc3c(c2)C(=O)N(CC2CCCO2)C3=O)c1 (configuration not stated)	none
